The text below walks through data of article PMC7862700, “An all-to-all approach to the identification of sequence-specific readers for epigenetic DNA modifications on cytosine”.

Test in all cases: DAPPL (digital affinity profiling via proximity ligation, sequencing); 10 mM Tris-HCl pH 7.5, 50 mM NaCl, 1 mM DTT, 4% glycerol, room temperature, 30 min; GST-TFs on glutathione beads, 16-mer random dsDNA library, 0.1% formaldehyde crosslink after washing; high values mean tight binding
The target in one test is T1, FLI1 (Homo sapiens, UniProt Q01543 1-452).
T1 sequence: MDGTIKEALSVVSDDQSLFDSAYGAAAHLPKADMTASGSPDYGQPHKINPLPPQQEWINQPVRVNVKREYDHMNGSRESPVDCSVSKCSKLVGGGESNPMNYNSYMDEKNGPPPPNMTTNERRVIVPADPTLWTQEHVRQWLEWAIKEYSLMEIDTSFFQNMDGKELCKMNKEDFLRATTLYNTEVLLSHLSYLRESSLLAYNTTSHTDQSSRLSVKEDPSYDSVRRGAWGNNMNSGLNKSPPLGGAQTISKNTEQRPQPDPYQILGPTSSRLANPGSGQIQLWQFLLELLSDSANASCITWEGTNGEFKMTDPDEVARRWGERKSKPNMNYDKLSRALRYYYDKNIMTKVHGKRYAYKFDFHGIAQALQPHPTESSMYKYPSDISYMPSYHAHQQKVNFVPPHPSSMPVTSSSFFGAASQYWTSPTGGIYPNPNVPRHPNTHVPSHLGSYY
To be noted: protein: recombinant; tags: N-terminal GST; dsDNA, one strand shown. Summed up: (§1)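 Beads coated with glutathione captured GST-fused human transcription factors that had been expressed in yeast, and the factors were then given DNA barcodes and pooled with a tag-only sample. The pools were incubated with 200 nmole of a random double-stranded 16-mer DNA library in Tris/NaCl/DTT/glycerol buffer for 30 min at room temperature, washed, crosslinked with 0.1% formaldehyde and proximity-ligated with BsaI/T4 ligase at 37 °C for 1 h. PCR amplification and Illumina NextSeq500 sequencing came last. Binding signal is each hexamer's read frequency for a factor divided by its frequency for the tag-only sample.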

The next test concerns the target T2, ELK1 (Homo sapiens, UniProt P19419 1-428).
T2 sequence: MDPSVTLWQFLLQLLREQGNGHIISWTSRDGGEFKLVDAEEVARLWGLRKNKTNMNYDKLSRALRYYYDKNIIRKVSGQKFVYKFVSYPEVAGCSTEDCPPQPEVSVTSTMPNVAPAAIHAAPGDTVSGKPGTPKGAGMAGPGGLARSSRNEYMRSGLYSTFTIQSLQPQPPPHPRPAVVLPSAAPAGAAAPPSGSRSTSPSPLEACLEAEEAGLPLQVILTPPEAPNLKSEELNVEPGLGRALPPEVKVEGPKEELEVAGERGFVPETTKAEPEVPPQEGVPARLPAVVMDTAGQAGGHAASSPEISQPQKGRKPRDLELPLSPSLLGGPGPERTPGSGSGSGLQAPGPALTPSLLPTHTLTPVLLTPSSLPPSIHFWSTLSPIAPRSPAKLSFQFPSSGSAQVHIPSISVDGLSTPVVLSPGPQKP
The conditions noted are these: protein: recombinant; tags: N-terminal GST; dsDNA, one strand shown. Summed up:
as §1

In another test the target is T3, GABPA (Homo sapiens, UniProt Q06546 1-454).
T3 sequence: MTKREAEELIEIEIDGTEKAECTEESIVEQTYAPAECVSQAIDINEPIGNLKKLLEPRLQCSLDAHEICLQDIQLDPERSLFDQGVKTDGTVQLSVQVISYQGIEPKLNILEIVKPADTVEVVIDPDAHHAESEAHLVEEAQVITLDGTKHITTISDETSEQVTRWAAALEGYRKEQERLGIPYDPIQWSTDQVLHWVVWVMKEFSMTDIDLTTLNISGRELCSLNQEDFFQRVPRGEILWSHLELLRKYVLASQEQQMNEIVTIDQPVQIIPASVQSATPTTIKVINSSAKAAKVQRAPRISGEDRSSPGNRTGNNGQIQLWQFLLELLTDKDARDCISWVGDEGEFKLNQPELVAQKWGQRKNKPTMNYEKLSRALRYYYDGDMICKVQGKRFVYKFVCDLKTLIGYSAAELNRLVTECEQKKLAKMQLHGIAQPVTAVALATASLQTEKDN
To be noted: protein: recombinant; tags: N-terminal GST; dsDNA, one strand shown. Summed up: as §1

Another test addresses T4, ERG (Homo sapiens, UniProt P11308 1-479).
T4 sequence: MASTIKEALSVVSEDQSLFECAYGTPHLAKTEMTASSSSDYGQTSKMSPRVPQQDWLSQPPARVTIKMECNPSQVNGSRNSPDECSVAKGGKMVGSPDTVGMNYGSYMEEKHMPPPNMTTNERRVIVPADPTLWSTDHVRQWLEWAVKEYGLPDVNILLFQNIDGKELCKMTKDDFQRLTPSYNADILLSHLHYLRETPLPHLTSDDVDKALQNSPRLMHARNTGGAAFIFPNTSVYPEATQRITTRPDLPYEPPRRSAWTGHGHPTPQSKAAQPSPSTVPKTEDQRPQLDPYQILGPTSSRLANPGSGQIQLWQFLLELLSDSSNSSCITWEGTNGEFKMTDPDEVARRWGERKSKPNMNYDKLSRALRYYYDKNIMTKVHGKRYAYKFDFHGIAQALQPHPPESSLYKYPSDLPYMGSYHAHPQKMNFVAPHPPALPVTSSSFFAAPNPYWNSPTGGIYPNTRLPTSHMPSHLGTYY
To be noted: protein: recombinant; tags: N-terminal GST; dsDNA, one strand shown. Summed up:
as §1

The target in the next test is ELF1 (Homo sapiens, UniProt P32519 1-619). To be noted: protein: recombinant; tags: N-terminal GST; dsDNA, one strand shown. Summed up: as §1
Chain of ELF1 (P32519 whole entry): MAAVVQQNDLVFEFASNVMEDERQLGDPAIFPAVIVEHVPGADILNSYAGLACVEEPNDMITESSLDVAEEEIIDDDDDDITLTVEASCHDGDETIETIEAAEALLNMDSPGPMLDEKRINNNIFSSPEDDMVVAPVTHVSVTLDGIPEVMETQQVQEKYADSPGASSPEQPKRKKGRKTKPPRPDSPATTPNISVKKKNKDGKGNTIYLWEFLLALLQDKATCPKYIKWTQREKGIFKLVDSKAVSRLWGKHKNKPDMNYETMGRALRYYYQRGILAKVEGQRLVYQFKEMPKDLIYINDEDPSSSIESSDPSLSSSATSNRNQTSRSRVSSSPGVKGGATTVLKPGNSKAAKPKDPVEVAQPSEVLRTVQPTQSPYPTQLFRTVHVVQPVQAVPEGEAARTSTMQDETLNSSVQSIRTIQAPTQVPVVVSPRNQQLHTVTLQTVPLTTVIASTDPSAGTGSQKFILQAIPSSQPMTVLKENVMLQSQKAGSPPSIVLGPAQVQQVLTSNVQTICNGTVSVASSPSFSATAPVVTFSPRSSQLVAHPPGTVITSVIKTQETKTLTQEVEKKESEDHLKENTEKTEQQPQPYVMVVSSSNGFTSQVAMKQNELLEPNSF
The target of the next test is T5, EHF (Homo sapiens, UniProt Q9NZC4 1-300).
T5 sequence: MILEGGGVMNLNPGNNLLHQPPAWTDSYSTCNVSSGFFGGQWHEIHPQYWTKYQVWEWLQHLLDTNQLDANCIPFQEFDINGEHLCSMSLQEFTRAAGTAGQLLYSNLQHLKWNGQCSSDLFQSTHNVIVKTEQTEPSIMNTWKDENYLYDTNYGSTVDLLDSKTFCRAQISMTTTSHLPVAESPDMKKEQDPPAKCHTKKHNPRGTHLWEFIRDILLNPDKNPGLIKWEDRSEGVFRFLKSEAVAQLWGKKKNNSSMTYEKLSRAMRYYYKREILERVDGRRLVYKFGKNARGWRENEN
The conditions noted are these: protein: recombinant; tags: N-terminal GST; dsDNA, one strand shown. Summed up: as §1

A further test concerns the target SPI1 (Homo sapiens, UniProt P17947 1-270). To be noted: protein: recombinant; tags: N-terminal GST; dsDNA, one strand shown. Summed up: as §1
The target in another test is SPIB (Homo sapiens, UniProt Q01892 1-262). The conditions noted are these: protein: recombinant; tags: N-terminal GST; dsDNA, one strand shown. Summed up:
as §1

The target in another test is T6, ELK3 (Homo sapiens, UniProt P41970 1-407).
T6 sequence: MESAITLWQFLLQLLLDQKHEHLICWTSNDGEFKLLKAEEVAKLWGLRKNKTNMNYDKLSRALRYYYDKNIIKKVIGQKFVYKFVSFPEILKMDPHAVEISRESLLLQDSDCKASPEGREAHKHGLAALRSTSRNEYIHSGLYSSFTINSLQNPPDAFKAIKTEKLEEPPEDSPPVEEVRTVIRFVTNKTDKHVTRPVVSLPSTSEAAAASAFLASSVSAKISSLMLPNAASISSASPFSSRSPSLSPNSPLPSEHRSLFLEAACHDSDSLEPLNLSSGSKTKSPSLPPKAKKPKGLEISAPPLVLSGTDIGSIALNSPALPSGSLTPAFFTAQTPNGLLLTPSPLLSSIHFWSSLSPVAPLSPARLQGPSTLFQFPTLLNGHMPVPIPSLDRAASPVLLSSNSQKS
To be noted: protein: recombinant; tags: N-terminal GST; dsDNA, one strand shown. Summed up: as §1

The target in the next test is T7, FEV (Homo sapiens, UniProt Q99581 1-238).
T7 sequence: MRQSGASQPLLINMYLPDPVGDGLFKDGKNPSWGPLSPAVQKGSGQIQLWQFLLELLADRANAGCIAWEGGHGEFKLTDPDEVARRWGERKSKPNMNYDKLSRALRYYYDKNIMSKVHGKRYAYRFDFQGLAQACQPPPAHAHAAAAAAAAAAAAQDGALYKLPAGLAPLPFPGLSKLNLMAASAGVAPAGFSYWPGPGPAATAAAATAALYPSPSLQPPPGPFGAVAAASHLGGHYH
The conditions noted are these: protein: recombinant; tags: N-terminal GST; dsDNA, one strand shown. Summed up:
as §1

Another test addresses ETV5 (Homo sapiens, UniProt P41161 1-510). The conditions noted are these: protein: recombinant; tags: N-terminal GST; dsDNA, one strand shown. Summed up:
as §1

Another test addresses HSF1 (Homo sapiens, UniProt Q00613 1-529). The conditions noted are these: protein: recombinant; tags: N-terminal GST; chain copies: 3; dsDNA, one strand shown. Summed up: as §1
The next test addresses T8, SPIC (Homo sapiens, UniProt Q8N5J4 1-248).
T8 sequence: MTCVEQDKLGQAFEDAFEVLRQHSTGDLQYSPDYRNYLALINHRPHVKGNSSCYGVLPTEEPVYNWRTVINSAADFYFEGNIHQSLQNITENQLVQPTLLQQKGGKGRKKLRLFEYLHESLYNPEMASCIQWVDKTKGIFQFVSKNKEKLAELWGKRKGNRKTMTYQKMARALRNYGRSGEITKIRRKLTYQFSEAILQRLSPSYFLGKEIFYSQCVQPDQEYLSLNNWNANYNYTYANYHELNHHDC
To be noted: protein: recombinant; tags: N-terminal GST; dsDNA, one strand shown. Summed up: as §1

The next test concerns the target ELF4 (Homo sapiens, UniProt Q99607 1-663). The conditions noted are these: protein: recombinant; tags: N-terminal GST; dsDNA, one strand shown. Summed up:
as §1

The target in a further test is T9, ELK4 (Homo sapiens, UniProt P28324-2 1-405).
T9 sequence: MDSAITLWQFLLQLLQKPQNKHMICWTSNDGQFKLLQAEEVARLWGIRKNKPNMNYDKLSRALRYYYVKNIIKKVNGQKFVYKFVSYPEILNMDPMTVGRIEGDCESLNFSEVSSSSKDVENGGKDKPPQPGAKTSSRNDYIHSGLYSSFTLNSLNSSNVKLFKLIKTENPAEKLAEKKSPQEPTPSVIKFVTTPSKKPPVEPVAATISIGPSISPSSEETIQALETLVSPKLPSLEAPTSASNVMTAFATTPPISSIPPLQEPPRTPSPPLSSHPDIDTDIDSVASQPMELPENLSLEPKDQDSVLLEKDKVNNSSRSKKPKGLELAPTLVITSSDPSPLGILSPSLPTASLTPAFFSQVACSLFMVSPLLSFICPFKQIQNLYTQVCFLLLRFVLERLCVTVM
To be noted: protein: recombinant; tags: N-terminal GST; dsDNA, one strand shown. Summed up:
as §1

In a further test the target is T10, ETV2 (Homo sapiens, UniProt O00321 1-342).
T10 sequence: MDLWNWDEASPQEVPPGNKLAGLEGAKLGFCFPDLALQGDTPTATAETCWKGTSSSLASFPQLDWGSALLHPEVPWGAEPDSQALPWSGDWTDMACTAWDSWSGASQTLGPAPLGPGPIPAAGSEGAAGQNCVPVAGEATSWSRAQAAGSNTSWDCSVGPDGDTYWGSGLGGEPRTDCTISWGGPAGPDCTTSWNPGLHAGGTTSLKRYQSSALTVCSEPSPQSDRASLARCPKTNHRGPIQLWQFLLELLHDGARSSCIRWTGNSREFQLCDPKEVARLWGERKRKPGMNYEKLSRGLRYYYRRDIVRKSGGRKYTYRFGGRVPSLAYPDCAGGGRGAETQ
The conditions noted are these: protein: recombinant; tags: N-terminal GST; dsDNA, one strand shown. Summed up:
as §1

The target of another test is T11, ELF3 (Homo sapiens, UniProt P78545 1-371).
T11 sequence: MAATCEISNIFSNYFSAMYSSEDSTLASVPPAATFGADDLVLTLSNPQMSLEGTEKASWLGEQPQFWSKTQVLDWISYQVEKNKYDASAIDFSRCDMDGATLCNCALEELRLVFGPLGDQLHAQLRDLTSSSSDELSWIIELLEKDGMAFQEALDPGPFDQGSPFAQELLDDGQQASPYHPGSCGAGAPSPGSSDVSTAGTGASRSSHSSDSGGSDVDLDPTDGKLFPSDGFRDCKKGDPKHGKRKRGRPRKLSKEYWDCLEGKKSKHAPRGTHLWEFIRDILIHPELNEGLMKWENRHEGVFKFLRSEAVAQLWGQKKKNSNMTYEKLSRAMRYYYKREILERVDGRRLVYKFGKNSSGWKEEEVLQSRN
The conditions noted are these: protein: recombinant; tags: N-terminal GST; dsDNA, one strand shown. Summed up:
as §1

The target in a further test is CRX (Homo sapiens, UniProt O43186 1-299). To be noted: protein: recombinant; tags: N-terminal GST; dsDNA, one strand shown. Summed up:
as §1

For the next test, the target named is ETV1 (Homo sapiens, UniProt P50549 1-477). The conditions noted are these: protein: recombinant; tags: N-terminal GST; dsDNA, one strand shown. Summed up:
as §1

Chain of HSF1 (Q00613 whole entry): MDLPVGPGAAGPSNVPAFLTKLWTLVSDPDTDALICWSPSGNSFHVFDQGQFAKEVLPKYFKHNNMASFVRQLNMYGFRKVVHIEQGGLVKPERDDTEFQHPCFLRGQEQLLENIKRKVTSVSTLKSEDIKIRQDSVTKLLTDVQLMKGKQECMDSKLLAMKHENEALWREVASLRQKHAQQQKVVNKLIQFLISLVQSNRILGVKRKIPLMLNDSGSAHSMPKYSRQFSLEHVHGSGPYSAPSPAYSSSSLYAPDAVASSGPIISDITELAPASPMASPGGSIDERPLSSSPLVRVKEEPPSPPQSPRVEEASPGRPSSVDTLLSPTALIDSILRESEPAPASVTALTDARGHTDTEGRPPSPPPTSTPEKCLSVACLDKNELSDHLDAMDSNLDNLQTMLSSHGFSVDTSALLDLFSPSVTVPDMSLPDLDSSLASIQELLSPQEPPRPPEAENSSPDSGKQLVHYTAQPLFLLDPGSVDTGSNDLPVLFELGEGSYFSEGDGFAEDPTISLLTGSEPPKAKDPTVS
Chain of SPIB (Q01892 whole entry): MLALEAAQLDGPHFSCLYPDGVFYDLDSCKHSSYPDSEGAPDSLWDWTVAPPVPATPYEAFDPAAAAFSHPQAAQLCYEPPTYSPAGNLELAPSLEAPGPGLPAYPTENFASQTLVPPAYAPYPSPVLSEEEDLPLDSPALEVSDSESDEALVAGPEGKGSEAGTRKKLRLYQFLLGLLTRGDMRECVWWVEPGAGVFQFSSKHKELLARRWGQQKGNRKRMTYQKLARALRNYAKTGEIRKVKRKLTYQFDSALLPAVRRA
Chain of CRX (O43186 whole entry): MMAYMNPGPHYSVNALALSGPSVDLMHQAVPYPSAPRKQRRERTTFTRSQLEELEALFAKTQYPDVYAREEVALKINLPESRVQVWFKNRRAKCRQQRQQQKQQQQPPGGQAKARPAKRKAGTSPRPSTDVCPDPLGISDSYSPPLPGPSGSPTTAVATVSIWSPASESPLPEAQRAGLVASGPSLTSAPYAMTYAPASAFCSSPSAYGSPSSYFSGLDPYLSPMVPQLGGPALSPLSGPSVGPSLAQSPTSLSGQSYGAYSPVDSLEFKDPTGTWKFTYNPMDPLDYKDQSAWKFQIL
Chain of ELF4 (Q99607 whole entry): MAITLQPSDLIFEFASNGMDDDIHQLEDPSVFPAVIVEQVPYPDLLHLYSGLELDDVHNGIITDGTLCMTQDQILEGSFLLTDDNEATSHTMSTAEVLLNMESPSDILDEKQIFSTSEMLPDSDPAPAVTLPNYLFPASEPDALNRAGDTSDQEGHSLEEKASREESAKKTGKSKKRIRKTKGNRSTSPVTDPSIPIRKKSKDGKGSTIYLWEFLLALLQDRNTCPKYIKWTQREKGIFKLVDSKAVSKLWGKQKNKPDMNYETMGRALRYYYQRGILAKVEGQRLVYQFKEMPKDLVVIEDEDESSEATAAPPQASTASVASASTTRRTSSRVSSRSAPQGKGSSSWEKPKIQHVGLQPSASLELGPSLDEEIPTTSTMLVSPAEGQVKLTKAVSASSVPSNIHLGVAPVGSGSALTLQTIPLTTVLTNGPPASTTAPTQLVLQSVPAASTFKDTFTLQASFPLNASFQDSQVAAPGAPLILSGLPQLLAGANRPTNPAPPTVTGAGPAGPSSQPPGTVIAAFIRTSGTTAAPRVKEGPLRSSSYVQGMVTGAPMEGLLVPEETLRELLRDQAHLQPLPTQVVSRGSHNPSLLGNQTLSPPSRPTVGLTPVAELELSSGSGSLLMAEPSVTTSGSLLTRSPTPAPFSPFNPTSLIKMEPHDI
Chain of ETV1 (P50549 whole entry): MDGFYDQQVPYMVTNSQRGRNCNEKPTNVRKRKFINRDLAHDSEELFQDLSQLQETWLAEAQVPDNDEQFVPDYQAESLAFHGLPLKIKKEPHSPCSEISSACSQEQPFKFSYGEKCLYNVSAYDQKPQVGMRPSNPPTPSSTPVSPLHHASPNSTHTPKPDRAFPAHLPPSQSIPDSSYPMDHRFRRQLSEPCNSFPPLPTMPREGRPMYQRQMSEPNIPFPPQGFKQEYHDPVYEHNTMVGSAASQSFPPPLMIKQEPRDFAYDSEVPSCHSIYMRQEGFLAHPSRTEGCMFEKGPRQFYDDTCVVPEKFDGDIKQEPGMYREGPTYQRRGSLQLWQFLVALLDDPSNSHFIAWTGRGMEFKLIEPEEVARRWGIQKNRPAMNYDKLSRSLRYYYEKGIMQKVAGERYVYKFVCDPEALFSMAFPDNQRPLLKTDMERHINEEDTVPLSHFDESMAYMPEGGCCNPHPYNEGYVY
Chain of ETV5 (P41161 whole entry): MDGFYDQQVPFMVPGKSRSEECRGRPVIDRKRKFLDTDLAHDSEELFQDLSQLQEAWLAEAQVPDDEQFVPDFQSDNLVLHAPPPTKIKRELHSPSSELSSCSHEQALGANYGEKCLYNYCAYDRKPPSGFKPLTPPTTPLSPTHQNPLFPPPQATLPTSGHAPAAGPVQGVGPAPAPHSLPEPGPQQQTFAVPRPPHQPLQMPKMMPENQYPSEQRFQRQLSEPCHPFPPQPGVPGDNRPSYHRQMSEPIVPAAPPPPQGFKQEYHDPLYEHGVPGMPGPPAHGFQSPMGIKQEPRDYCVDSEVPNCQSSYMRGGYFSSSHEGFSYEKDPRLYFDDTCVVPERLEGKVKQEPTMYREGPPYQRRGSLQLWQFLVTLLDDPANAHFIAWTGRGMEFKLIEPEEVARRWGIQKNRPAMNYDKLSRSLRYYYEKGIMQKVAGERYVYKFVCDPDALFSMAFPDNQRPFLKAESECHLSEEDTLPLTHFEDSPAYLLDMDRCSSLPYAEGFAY

As to CCTACA, the binding signal in the test with FLI1 was 1.35 fold enrichment (6-mer frequency, TF over GST control); with ELK1, 1.26 fold enrichment (6-mer frequency, TF over GST control); with GABPA it was 1.33 fold enrichment (6-mer frequency, TF over GST control); with ERG it was 1.21 fold enrichment (6-mer frequency, TF over GST control); with ELF1, 1.19 fold enrichment (6-mer frequency, TF over GST control); with EHF, 1.18 fold enrichment (6-mer frequency, TF over GST control). The binding signal with SPI1 was 1.16 fold enrichment (6-mer frequency, TF over GST control); with SPIB, 1.17 fold enrichment (6-mer frequency, TF over GST control); with ELK3, 1.19 fold enrichment (6-mer frequency, TF over GST control); with FEV, 1.18 fold enrichment (6-mer frequency, TF over GST control); with ETV5, 1.26 fold enrichment (6-mer frequency, TF over GST control); with HSF1 it was 1.07 fold enrichment (6-mer frequency, TF over GST control). Further, the binding signal was 1.35 fold enrichment (6-mer frequency, TF over GST control) with SPIC; 1.22 fold enrichment (6-mer frequency, TF over GST control) in the test with ELF4; 1.31 fold enrichment (6-mer frequency, TF over GST control) in the test with ELK4; 1.13 fold enrichment (6-mer frequency, TF over GST control) in the test with ETV2; 1.13 fold enrichment (6-mer frequency, TF over GST control) with ELF3; 1.01 fold enrichment (6-mer frequency, TF over GST control) with CRX. Besides, the binding signal with ETV1 is 1.16 fold enrichment (6-mer frequency, TF over GST control).
